Bioassay records as filed in PubChem BioAssay.
Sampled rows, rich in hits. Any-hit rate of the full collection: about 2.2%.
HIF activator = HIF pathway transcriptional activation | actives 0.32% (n = 300,000) | activation, % at 7.5 µM (by protocol) | AID 1910 | U2OS HRE-luciferase reporter, luminescence; normalized: DMSO 0%, desferrioxamine 100%;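 active means mean activation of at least 10% of the iron chelator positive control signal, with at least half of replicates also reaching 10%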
Hsp70 act = transcriptional activators of Hsp70; activation, % at 10 µM; AID 1203; actives 0.04% (n = 200,000); HeLa Hsp70 promoter luciferase reporter, luminescence; scaled: vehicle 0, proteasome-inhibitor control 100%;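 active means activation above the mean across all tested compounds plus 3 SD, cutoff set per campaign, cut at about 5.5% in these data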
GalR3 antag = antagonists of human GalR3; O60755; HEK293 GalR3-CNG cAMP membrane potential fluorescence; galR3 body fused to GalR1 C-terminus; inhibition, % at 3 µM; actives 0.44% (n = 360,000); AID 651719;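 active means inhibition above the screen-wide average plus 3 SD, cut at about 13% in these data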;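 further: forskolin and galanin both at EC90 stimulate the cells; cAMP rise reported by CNG channel membrane potential dye signal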
Target sequence (O60755 1-299 limits assumed): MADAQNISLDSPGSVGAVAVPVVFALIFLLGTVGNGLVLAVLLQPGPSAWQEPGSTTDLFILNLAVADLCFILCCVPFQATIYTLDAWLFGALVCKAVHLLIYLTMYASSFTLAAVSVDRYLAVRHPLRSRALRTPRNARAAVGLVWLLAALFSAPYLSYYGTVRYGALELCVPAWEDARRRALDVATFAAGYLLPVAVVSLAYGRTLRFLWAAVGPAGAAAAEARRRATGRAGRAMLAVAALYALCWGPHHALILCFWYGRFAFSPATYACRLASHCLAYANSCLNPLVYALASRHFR
FXN GAA850 act = increases GAA850 frataxin promoter reporter activity. HEK293 lucGAA850 FXN promoter luciferase reporter, 24 h; percent of 10 µM SAHA response. activation, % at 6 µM. actives 0.56% (n = 360,000);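 active means activation above the average of all compounds screened plus 3 SD, cutoff fixed separately per campaign, cut at about 7.5% in these data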
SMARCA2 act = increases SMARCA2 function in MMTV reporter cells; activation, % at 9.1 µM; MG213 cells, MMTV-luciferase reporter, dexamethasone, overnight; actives 1% (n = 370,000); AID 652017; in the data active means activation above about 7.8%
GAA30 counter = GAA30 FXN promoter activation counter-screen | shares compounds with FXN GAA850 act | actives 66% (n = 1,900) | activation, % at 6 µM | HEK293 lucGAA30 FXN promoter luciferase, 24 h; DMSO = 0%, 5 µM ipriflavone = 100% | AID 588350;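 active means mean activation above the mean of solvent-only control wells plus 3 SD, cut at about 22% in these data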;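 further: counterscreen of GAA850 promoter hits where activity marks nonselective or luminescence artifacts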
GAA850 confirm = confirmation of GAA850 frataxin (FXN) promoter activators | shares compounds with FXN GAA850 act | HEK293 lucGAA850 FXN promoter luciferase reporter, 24 h; 100% = activation by SAHA | activation, % at 6 µM | actives 86% (n = 1,900) | AID 588351;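 active means mean activation above a set limit taken from the primary screen, cut at about 8% in these data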
Large screens that a line does not name were inactive (follow-up assays come after a bar, where shown).

Cc1ccc(NN2C(=O)C=C(c3ccc(Cl)cc3)C2=O)cc1	FXN GAA850 act 9.5 | GAA30 counter inactive | GAA850 confirm 18.5
O=C(OCc1cn(Cc2cccc(Cl)c2)nn1)N1CCOCC1	none (no result: HIF activator, Hsp70 act, GalR3 antag, FXN GAA850 act)
C=CCSc1nc(N)c(NC(=O)c2ccco2)c(=O)[nH]1	FXN GAA850 act 14 (no result: HIF activator, Hsp70 act, GalR3 antag) | GAA30 counter 28 | GAA850 confirm 9.8
Cc1ccc(/C=N/Nc2cccc(C(=O)O)c2)s1	none
COc1cccc(C2NC(=O)c3ccccc3O2)c1OC (stereo not given)	none
S=c1[nH]nc(-c2ccco2)n1/N=C/C(Cl)=C/c1ccccc1	FXN GAA850 act 8.0 (no result: Hsp70 act) | GAA30 counter 78.3 | GAA850 confirm 32.4
N#CCCN1CCN(C(=S)c2ccc(-c3cccc(Cl)c3)o2)CC1	FXN GAA850 act 8.6 | GAA30 counter 74.2 | GAA850 confirm 31.1
COCCN(C(=O)COC(=O)CCOc1ccccc1)c1c(N)n(Cc2ccccc2)c(=O)[nH]c1=O	none (no result: Hsp70 act, GalR3 antag, SMARCA2 act)
C=C1C(=O)O[C@H]2[C@H]1[C@H](OC(=O)/C(C)=C\C)C[C@]1(CO1)[C@@H]1[C@H](OC(C)=O)C=C(C)[C@]21O	FXN GAA850 act 12 (no result: HIF activator, Hsp70 act) | GAA30 counter inactive | GAA850 confirm 17
Cc1cc(C)cc(NC(=O)c2ccc(CNc3c(N4CCCC4)c(=O)c3=O)cc2)c1	none (no result: Hsp70 act)
Cc1ccc(C2CC(=O)C(C=NCCN3CCN(CC(=O)Nc4cc(C)cc(C)c4)CC3)=C(O)C2)cc1 (stereo not given)	FXN GAA850 act 8.5 (no result: HIF activator) | GAA30 counter inactive | GAA850 confirm inactive
O=C(NCc1cccs1)c1ccc(N2CCCCC2)nc1	FXN GAA850 act 7.7 | GAA30 counter 86 | GAA850 confirm 30
CCN(C[C@H]1N[C@@](CC)(C(=O)OC)[C@H]2C(=O)N(Cc3ccccc3)C(=O)[C@@H]12)S(=O)(=O)c1ccc(C(C)(C)C)cc1	none (no result: HIF activator, Hsp70 act)
CC(=O)N1C[C@@H](CO)[C@@H](N(C)C(=O)Nc2cccc3ccccc23)C[C@H]1c1ccccc1	none (no result: HIF activator, Hsp70 act, FXN GAA850 act)
C#CCN1CC(N(C)CCOC(=O)c2ccc(F)cc2)CS1(=O)=O (stereo not given)	none (no result: HIF activator, Hsp70 act, GalR3 antag, FXN GAA850 act)
Cc1ccc(C)c(NC(=O)c2cccc3c2-c2ccccc2C3=O)c1	none (no result: HIF activator, Hsp70 act, GalR3 antag, FXN GAA850 act)
COC(=O)c1cccc(-c2ccc(C(c3c(C)[nH][nH]c3=O)c3c(C)[nH][nH]c3=O)o2)c1	none
Nc1ccc2cc3[nH]c4cc(N)ccc4c3nc2c1	FXN GAA850 act 12 (no result: HIF activator, Hsp70 act) | GAA30 counter inactive | GAA850 confirm inactive
S=c1[nH]nc(-c2cc(-c3ccccc3)n[nH]2)n1/N=C/C(Br)=C/c1ccccc1	FXN GAA850 act 12.2 (no result: Hsp70 act) | GAA30 counter inactive | GAA850 confirm 26.2
COc1ccc(C(=O)CSc2nnc(-c3n[nH]c4c3CCC4)n2N)cc1OC	none (no result: HIF activator, Hsp70 act, GalR3 antag, FXN GAA850 act)
CCCOc1ccc(N2C(=O)CC(SCC(N)C(=O)OCC)C2=O)cc1 (stereo not given)	none (no result: Hsp70 act)
COCCNC(=O)NC1(C(F)(F)F)Oc2ccc(Cl)cc2O1 (stereo not given)	FXN GAA850 act 14.9 | GAA30 counter inactive | GAA850 confirm 10.9
COC(CNC(=O)C1CCCN(S(=O)(=O)c2ccc3c(c2)oc(=O)n3C)C1)OC (stereo not given)	none (no result: Hsp70 act)
CCn1c2ccc(C)cc2c2nc3cc(C(=O)O)ccc3nc21	FXN GAA850 act 8.0 | GAA30 counter 147.5 | GAA850 confirm 46.8
COC(=O)C(NC(=O)c1ccc(F)cc1)(Nc1ncc(S(=O)(=O)c2ccc([N+](=O)[O-])cc2)s1)C(F)(F)F (stereo not given)	FXN GAA850 act 9.8 | GAA30 counter inactive | GAA850 confirm 14
CCCCN(C)S(=O)(=O)c1ccc2[nH]c(=O)oc2c1	none (no result: HIF activator, Hsp70 act, GalR3 antag, FXN GAA850 act)
O=C1/C(=C/c2ccc([N+](=O)[O-])cc2)CCc2ccccc21	none (no result: Hsp70 act, GalR3 antag, FXN GAA850 act, SMARCA2 act)
